The list is not random: actives were taken first. Their share in the collection is about 1.8%.
GSTO1 inh = blocks human GSTO1 in RBBP9 counter-screen. AID 1974. 300,000 compounds, 1.1% hits. recombinant GSTO1, activity-based probe fluorescence polarization. inhibition, % at 5.96 µM. P78417;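 active = inhibition above the campaign mean inhibition plus 3 SD, cut at about 35% in these data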
PAD4 inh = blocks human protein arginine deiminase 4 | recombinant PAD4, RCA probe fluorescence polarization | inhibition, % at 6.36 µM | 330,000 compounds, 0.41% hits | AID 485272;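 active = percent inhibition above a cutoff equal to the mean of all tested compounds plus 3 SD, cut at about 15% in these data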
Target sequence (Q9UM07 whole entry, looked up): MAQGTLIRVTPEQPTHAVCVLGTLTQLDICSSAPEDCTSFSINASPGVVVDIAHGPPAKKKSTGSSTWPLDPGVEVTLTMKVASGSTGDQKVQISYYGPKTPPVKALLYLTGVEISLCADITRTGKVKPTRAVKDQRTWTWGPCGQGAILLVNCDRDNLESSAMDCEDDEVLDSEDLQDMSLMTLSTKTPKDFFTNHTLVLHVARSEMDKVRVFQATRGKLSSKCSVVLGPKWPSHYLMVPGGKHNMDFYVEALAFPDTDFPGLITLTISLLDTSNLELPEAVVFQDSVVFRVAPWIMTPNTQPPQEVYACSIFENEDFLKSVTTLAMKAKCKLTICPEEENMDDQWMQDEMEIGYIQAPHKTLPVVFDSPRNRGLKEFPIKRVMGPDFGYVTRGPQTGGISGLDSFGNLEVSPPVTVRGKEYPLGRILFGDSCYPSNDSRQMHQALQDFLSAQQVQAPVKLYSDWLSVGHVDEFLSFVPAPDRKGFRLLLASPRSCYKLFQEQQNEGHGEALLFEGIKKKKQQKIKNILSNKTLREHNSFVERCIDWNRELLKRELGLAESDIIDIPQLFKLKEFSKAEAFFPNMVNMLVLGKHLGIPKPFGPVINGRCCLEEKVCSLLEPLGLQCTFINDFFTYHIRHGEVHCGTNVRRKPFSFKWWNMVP
LYPLA2 inh = counter-screen for PME1 inhibitors: inhibitors of human LYPLA2 | O95372 | recombinant LYPLA2, FP-Rh probe fluorescence polarization | inhibition, % at 5.9 µM | 320,000 compounds, 0.38% hits;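 active = inhibition above the screen-wide mean plus 3 SD, limit set per campaign, cut at about 26% in these data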
PME-1 inh = PME-1 (human) inhibition | Q9Y570 | 320,000 compounds, 0.53% hits | recombinant PME-1, FP-Rh probe fluorescence polarization | inhibition, % at 5.9 µM;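 active = inhibition above the campaign mean of all compounds plus 3 SD, cut at about 26% in these data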;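 also: competitive labeling of PME-1 active site by serine hydrolase directed probe; inhibitors block probe labeling so polarization falls and inhibition rises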
Fam108B inh = blocks mouse Fam108B hydrolase in RBBP9 counter-screen; recombinant Fam108B, FP-Rh probe fluorescence polarization; inhibition, % at 9.51 µM; 300,000 compounds, 0.33% hits; AID 1947;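 active = inhibition above the screen mean inhibition plus 3 SD, computed separately per campaign, cut at about 18% in these data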;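 also: inhibitors lower polarization as less probe binds the enzyme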
LYPLA1 counter = blocks human lysophospholipase 1, a PME1 counter-screen; O75608; inhibition, % at 5.9 µM; 320,000 compounds, 0.16% hits; AID 2174; recombinant LYPLA1, FP-Rh probe fluorescence polarization;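 active = inhibition above the mean of all tested compounds plus 3 SD, set per campaign, cut at about 14% in these data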;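 also: inhibitors block serine hydrolase probe labeling of LYPLA1 so polarization falls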
GSTO1 confirm = confirmation of human GSTO1 inhibitors. 2,400 compounds, 54% hits. inhibition, % at 5.96 µM. recombinant GSTO1, probe fluorescence polarization. shares compounds with GSTO1 inh;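 active = inhibition above the primary screen's cutoff, its mean inhibition plus 3 SD, cut at about 35% in these data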;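 also: loss of polarization as inhibitors block binding of rhodamine sulfonate ester activity probe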
GSTO1 recomb ABPP = inhibitors of recombinant human GSTO1. gel ABPP SE-Rh probe fluorescence. AID 463110. inhibition, % at 1 µM. shares compounds with GSTO1 inh. 130 compounds, 30% hits;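 active = inhibition of the enzyme GSTO1 above about 75%, limit read from the data; inactive = inhibition below that limit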
Hits are given with their value; n = inactive; x = no result given.

SMILES | GSTO1 inh | PAD4 inh | LYPLA2 inh | PME-1 inh | Fam108B inh | LYPLA1 counter | GSTO1 confirm | others
Cc1ccc(S(=O)(=O)N2CCCCC2)cc1NC(=O)CSc1nc(N)cc(=O)[nH]1 | x | n | x | x | x | x | x
CC(=O)N(c1ccc2oc(=O)sc2c1)S(=O)(=O)c1ccc(C(=O)O)cc1 | n | n | n | n | n | n | x
Cc1noc(NS(=O)(=O)c2ccc(NC(=O)CSc3ncccn3)cc2)c1C | 55 | n | n | n | n | n | n
COc1ccc(S(=O)(=O)N(C)c2ccc(C(=O)N3CCN(C)CC3)cc2)cc1 | n | n | n | n | n | n | x
O=[N+]([O-])c1cccc(S(=O)(=O)N2CN(c3ccc(Br)cc3)c3nc4ccccc4nc32)c1 | x | n | x | x | x | x | x
Cc1cc(C)c(C)c(S(=O)(=O)N2CCN(C(=O)C3CCC3)CC2)c1C | n | n | n | n | n | n | x
CCOC(=O)c1cccc(C(=O)Nc2nc3ccc(OC)cc3s2)n1 | 53.4 | n | n | n | n | n | n
CCOc1cccc(CNc2ccc(O)cc2)c1OCc1ccc(Cl)cc1 | 75.5 | n | n | n | n | n | n
O=C(COc1ccccc1)Nc1ccc(NC(=O)c2ccco2)cc1 | n | n | n | n | n | n | x
COc1ccc(C(=O)N2CCN(c3cccc(Cl)c3)CC2)cc1 | n | n | n | n | n | n | x
Cc1ccccc1N(Cc1cc(=O)[nH]c2ccccc12)C(=O)CCl | 74.3 | n | n | n | n | n | 74.8 | GSTO1 recomb ABPP=n
Cc1cccc(N/N=C/c2ccc(O)c(O)c2O)c1 | 56.2 | n | n | n | n | n | n
COc1ccc(NC(=S)Nc2ccc3nc(C)c(C)nc3c2)cc1 | n | n | n | n | n | n | x
Cc1ccc(N(CCC#N)C(=O)CCl)cc1C | 93 | n | n | n | n | n | 90 | GSTO1 recomb ABPP=n
COc1ccc(-c2cc3ncnc(Cl)c3s2)cc1 | n | n | n | n | n | n | x
Cc1ccc(-c2ccc(/C=N/N=C3/NC(=O)C(CC(=O)O)S3)o2)c([N+](=O)[O-])c1 (stereo unspecified) | 67 | n | n | n | n | n | n
O=[N+]([O-])c1ccc(O)c2ncccc12 | 45.4 | n | n | n | n | n | n
O=C(Cc1ccc2c(c1)OCCO2)c1c(O)cc(O)cc1O | 51 | n | n | n | n | n | n
O=C(CSc1nc(C2CC2)nc2ccccc12)N1CCCCC1 | n | n | n | n | n | n | x
O=C(O)COc1ccc(S(=O)(=O)c2ccc(OCC(=O)O)cc2)cc1 | n | n | n | n | n | n | x
O=C(CCNC(=O)c1ccc(Cl)cc1)Nc1ccncc1 | n | n | n | n | n | n | x
NC(=O)N/N=C/c1coc2ccc(O)cc2c1=O | 69.8 | n | n | n | n | n | n
Cc1ccc2c(=O)n3c(nc2c1)C(Cc1ccccc1)NC(=O)c1cc(Cl)ccc1-3 (stereo unspecified) | x | n | x | x | x | x | x
Cc1ccc(Nc2nc(-c3sc(C)nc3C)cs2)cc1 | n | n | n | n | n | n | x
C/C(=N\NC(=O)c1ccccc1F)c1cccc(NC(=O)c2ccc(C)cc2)c1 | n | n | n | n | n | n | x
SMILES | GSTO1 inh | PAD4 inh | LYPLA2 inh | PME-1 inh | Fam108B inh | LYPLA1 counter | GSTO1 confirm | others
CC(C)c1onc(C(=O)NCc2cccs2)c1[N+](=O)[O-] | 41 | n | n | n | n | n | n
O=C(CCl)Nc1ccc(-c2ccccc2)cc1 | 76.3 | n | n | n | n | n | 83.7
CCOC(=O)N1CCN(C(=O)COC(=O)c2ccc(O)cc2O)CC1 | n | n | n | n | n | n | x
CCOC(=O)c1c(C)n(-c2ccc(C)cc2)c2c(C(C(C)=O)C(=O)O)c(Br)c(O)c(O)c12 (stereo unspecified) | 64 | n | n | n | n | n | n
CCCc1ccccc1OCCNS(=O)(=O)c1cc2c(cc1C)OCC(=O)N2 | 43 | n | n | n | n | n | n
CCc1ccccc1OCC(=O)NCC1COc2ccccc2O1 (stereo unspecified) | x | n | x | x | x | x | x
COc1cccc(-n2nnc3c(=O)n(CC(=O)N4CCC(Cc5ccccc5)CC4)cnc32)c1 | 38.7 | n | n | n | n | n | n
Cc1ccc(S(=O)(=O)N2CCCCC2C)cc1[N+](=O)[O-] (stereo unspecified) | n | n | n | n | n | n | x
O=C(N/N=C/c1cccc(F)c1)c1cc(-c2ccco2)nc2ccccc12 | 40.6 | n | n | n | n | n | n
CC(C(=O)OCC(=O)Nc1cccc(S(=O)(=O)N2CCOCC2)c1)N1C(=O)c2ccccc2C1=O (stereo unspecified) | 39.0 | n | n | n | n | n | n
Nc1ccc(N(c2ccccc2)c2ccc(N)cc2)cc1 | 43.1 | n | n | n | n | n | n
COc1cc(/C=C2/SC(=O)NC2=O)ccc1Oc1ccc([N+](=O)[O-])cc1[N+](=O)[O-] | n | n | n | n | n | n | x
COc1ccc(N2CCN(C(=O)CCNC(=O)c3ccc(C(C)(C)C)cc3)CC2)cc1 | n | n | n | n | n | n | x
Cc1ccc([N+](=O)[O-])cc1NC(=O)CSc1nncc2ccccc12 | n | n | n | n | n | n | x
O=C(CCNC(=O)c1ccc([N+](=O)[O-])cc1)NCCc1ccccc1 | n | n | n | n | n | n | x
Cc1nn(-c2ccccc2)c2c1C1(C(=O)N(C(C)C)c3ccccc31)C(C#N)=C(N)O2 (stereo unspecified) | 40.1 | n | n | n | n | n | n
COc1cc(C2CC(c3cccs3)=NN2C(=O)CCl)ccc1OC(F)F (stereo unspecified) | 94 | n | n | n | n | n | 97
CCOc1cccc(C=Nc2cc(C)cc(C)c2O)c1O | 45 | n | n | n | n | n | n
CCc1ccc2c(c1)C(=O)C(=O)N2CCS(=O)(=O)c1ccccc1 | n | n | n | n | n | n | x
O=C1C(c2ccccc2)=[N+]([O-])c2ccccc21 | 63.9 | n | n | n | n | n | 48.2
COc1ccc(C2CC(c3cccs3)=NN2C(=O)c2ccccc2)cc1OC (stereo unspecified) | n | n | n | n | n | n | x
O=C(N/N=C/c1ccc(O)c(O)c1O)/C(=C/c1ccc([N+](=O)[O-])cc1)NC(=O)c1ccccc1 | 54 | n | n | n | n | n | n
CSc1ccc(C(c2c(C)[nH][nH]c2=O)c2c(C)[nH][nH]c2=O)cc1 | 39 | n | n | n | n | n | n
O=C(NCCCCc1ccccc1)C1CCCC1 | n | n | n | n | n | n | x
COc1ccc(C2CC(c3cccs3)=NN2C(=O)CCl)cc1OC (stereo unspecified) | 90 | n | n | n | n | n | 96
O=C(NC1(O)C(=O)c2ccccc2C1=O)c1ccccc1 | 77 | n | n | n | n | n | 82
S=C(NCCc1c[nH]c2ccccc12)NC1CCCCC1 | 51.0 | n | n | n | n | n | n
C=CCC1(C(=O)NCCO)CCN(C(=O)OC(C)(C)C)CC1 | n | n | n | n | n | n | x
Cc1ccc(NC(=O)/C(=C\c2ccc([N+](=O)[O-])cc2)NC(=O)c2ccccc2)cc1 | n | n | n | n | n | n | x

Source: PubChem (The Scripps Research Institute Molecular Screening Center)
